Laboratory results reported in PubChem BioAssay.
Active and inactive are the calls of the source.

Columns and labels:
Albumin (Bos taurus) = Albumin (Bos taurus) (UniProt P02769); assay: compounds binding labelled BSA control protein – biochemical, small-molecule microarray, Alexa647 label, 635/667 nm fluorescence, artefact control for SMM control protein annotation, profiling panel (AID 1118); conditions: BSA-A647 binding, fluorescence 635 nm, higher = more signal;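 also: score merges 667 nm emission intensity and signal-to-noise per printed compound spot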
[1] = probe aXIP binding to arrayed compounds – biochemical, NeuroSMM set, 635/667 nm fluorescence, primary screen (AID 1119); conditions: small-molecule microarray, higher = more signal, called active from +8 up or from −8 down;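 also: probe is the protein aXip251-270 applied at 1 µg/mL to compound-printed slides; binding of probe to printed compounds measured as 667 nm fluorescence plus signal to noise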
[2] = probe aNOTCH3 binding on compound microarray – biochemical, small-molecule microarray, 635/667 nm fluorescence, primary screen (AID 1120); conditions: higher = more signal;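 also: probe is a biotin-tagged antibody raised against NOTCH3 rather than NOTCH3 protein; score merges spot fluorescence near 667 nm with spot signal to noise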
[3] = probe aNOTCH2 binding on compound microarray – biochemical, small-molecule microarray, 635/667 nm fluorescence, primary screen (AID 1121); conditions: higher = more signal;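 also: score merges feature fluorescence read at 667 nm with its signal to noise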
[4] = molecular target: Carbonic anhydrase 2 (Homo sapiens) (UniProt P00918); assay: compounds binding carbonic anhydrase 2 – biochemical, small-molecule microarray, Alexa647-labelled CAII, profiling panel (AID 1122); conditions: CAII-A647 binding fluorescence, higher = more signal
[5] = COS7 lysate on small-molecule microarray, probe aHis, 635 nm (AID 1123); conditions: COS7 cell lysate, fluorescence, higher = more signal;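 also: z-score combines 667nm fluorescence intensity with signal-to-noise per printed compound spot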
[6] = probe aLAP1 signal on lysate-treated microarray – cell lysate, small-molecule microarray, COS7 lysate, primary screen (AID 1124); conditions: probe aLAP1, fluorescence, higher = more signal;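 also: lysate comes from COS7 cells expressing LAP1 and is applied at 0.3 µg/mL; score merges spot fluorescence near 667 nm with signal-to-noise over triplicate slides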
Sam68 (KHDRBS1) = assay: compounds binding KHDRBS1 protein – biochemical, small-molecule microarray, 635 nm fluorescence, primary screen (AID 1125); conditions: higher = more signal;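 also: score merges 667 nm channel intensity with signal to noise over triplicate slides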
[7] = system: Chordin-like protein 2 (CHRDL2); assay: compounds binding chordin-like 2 – biochemical, small-molecule microarray, 635 nm fluorescence, primary screen (AID 1126); conditions: fluorescence 635 nm, higher = more signal;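 also: printed compound slides probed with Chrdl2 protein at 4 µg/mL for 1 h at 4 C; score merges 667 nm emission intensity with signal to noise over three replicate slides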
[8] = molecular target: Concanavalin-A (Canavalia ensiformis) (UniProt P02866); assay: compounds binding concanavalin A lectin – biochemical, small-molecule microarray, Alexa647 label, 635 nm, artefact control for SMM control protein annotation, primary screen (AID 1127); conditions: ConA-A647 binding fluorescence, higher = more signal;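 also: z combines 667 nm emission intensity with signal-to-noise across three replicate slides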
[9] = compounds binding Alexa647 anti-His antibody – biochemical, small-molecule microarray, 635 nm fluorescence, artefact control for SMM control protein annotation, primary screen (AID 1128); conditions: higher = more signal;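 also: score merges feature fluorescence with signal-to-noise for each printed compound spot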
[10] = system: Human papillomavirus type 1a E7 protein (residues 1-88); assay: HPV1a E7 small-molecule binders, primary screen, biochemical, small-molecule microarray, residues 1-88, 635 nm (AID 1129); conditions: small-molecule microarray binding, fluorescence 635 nm; higher = more signal
[11] = molecular target: Focal adhesion kinase 1 (Homo sapiens) (UniProt Q05397); assay: PTK2 protein binding on printed compound slides – biochemical, small-molecule microarray, 635/667 nm fluorescence, BSA, DTT, primary screen (AID 1130); conditions: 635 nm fluorescence, higher = more signal;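 also: composite of spot emission at 667 nm and signal to noise over triplicate slides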
[12] = system: Fibrinogen (Alexa647-labelled); assay: Alexa647-fibrinogen binding to printed small molecules – biochemical, small-molecule microarray, 635/667 nm fluorescence, artefact control for SMM control-protein annotation, profiling panel (AID 1131); conditions: fibrinogen-A647 binding fluorescence, higher = more signal;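 also: z-score merges 667 nm fluorescence with per-spot signal-to-noise over triplicate slides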
[13] = molecular target: Follistatin (Homo sapiens) (UniProt P19883); assay: FST protein binding to printed compounds – biochemical, small-molecule microarray, 635/667 nm fluorescence, primary screen (AID 1132); conditions: 635 nm fluorescence, higher = more signal
[14] = molecular target: Fibroblast growth factor 2 (Homo sapiens) (UniProt P09038); assay: basic fibroblast growth factor binding to printed compounds – biochemical, small-molecule microarray, 635/667 nm fluorescence, primary screen (AID 1133); conditions: FGF2, fluorescence 635/667, higher = more signal
[15] = JC-1 mitochondrial potential readout, lung cancer cells – cell-based, A549, JC-1 fluorescence, basal, 24 h, 100 nL, profiling panel (AID 1138); conditions: higher = more signal;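 also: A549 lung adenocarcinoma cells under basal conditions with no added stimulus; test concentration not given here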
Lefty1 = Lefty1 protein binding to printed compounds – biochemical, small-molecule microarray, 635/667 nm fluorescence, primary screen (AID 1139); conditions: fluorescence 635/667, higher = more signal
[16] = system: wheat germ agglutinin (Triticum aestivum), Alexa647-labelled; assay: Alexa647-WGA lectin binding to printed small molecules – biochemical, small-molecule microarray, 635/667 nm fluorescence, artefact control for SMM control-protein annotation, profiling panel (AID 1140); conditions: WGA-A647 binding, 635 nm fluorescence, higher = more signal;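 also: score merges 667 nm feature emission with signal to noise over triplicate slides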
[17] = molecular target: Luciferin 4-monooxygenase (Photinus pyralis) (UniProt P08659); assay: inhibition of purified Photinus pyralis luciferase – biochemical, luminescence, purified enzyme, 2006 set, primary screen (AID 1141); conditions: purified firefly luciferase, SteadyGlo luminescence, 30 min; higher = more signal, called active from +8 up or from −8 down;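 also: cell-free assay with purified firefly luciferase at 100 ng per well in PBS; test concentration not given here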
Luciferin 4-monooxygenase (Photinus pyralis), sequence (P08659 whole entry, looked up): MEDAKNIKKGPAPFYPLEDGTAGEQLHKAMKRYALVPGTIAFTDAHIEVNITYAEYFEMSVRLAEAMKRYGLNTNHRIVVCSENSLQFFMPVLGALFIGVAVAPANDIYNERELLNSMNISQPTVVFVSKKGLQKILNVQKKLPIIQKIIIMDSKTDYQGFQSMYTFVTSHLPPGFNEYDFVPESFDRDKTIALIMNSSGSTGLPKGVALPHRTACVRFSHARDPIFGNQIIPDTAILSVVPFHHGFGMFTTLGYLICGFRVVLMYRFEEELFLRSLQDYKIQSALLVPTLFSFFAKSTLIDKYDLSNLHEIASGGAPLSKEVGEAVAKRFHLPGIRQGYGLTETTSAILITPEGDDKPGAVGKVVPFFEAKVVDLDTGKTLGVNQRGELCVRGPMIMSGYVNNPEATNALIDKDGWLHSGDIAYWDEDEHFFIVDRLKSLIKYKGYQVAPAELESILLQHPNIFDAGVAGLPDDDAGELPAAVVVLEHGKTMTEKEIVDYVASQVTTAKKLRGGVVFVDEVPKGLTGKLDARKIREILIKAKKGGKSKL

Focal adhesion kinase 1 (Homo sapiens), sequence (Q05397 whole entry, looked up): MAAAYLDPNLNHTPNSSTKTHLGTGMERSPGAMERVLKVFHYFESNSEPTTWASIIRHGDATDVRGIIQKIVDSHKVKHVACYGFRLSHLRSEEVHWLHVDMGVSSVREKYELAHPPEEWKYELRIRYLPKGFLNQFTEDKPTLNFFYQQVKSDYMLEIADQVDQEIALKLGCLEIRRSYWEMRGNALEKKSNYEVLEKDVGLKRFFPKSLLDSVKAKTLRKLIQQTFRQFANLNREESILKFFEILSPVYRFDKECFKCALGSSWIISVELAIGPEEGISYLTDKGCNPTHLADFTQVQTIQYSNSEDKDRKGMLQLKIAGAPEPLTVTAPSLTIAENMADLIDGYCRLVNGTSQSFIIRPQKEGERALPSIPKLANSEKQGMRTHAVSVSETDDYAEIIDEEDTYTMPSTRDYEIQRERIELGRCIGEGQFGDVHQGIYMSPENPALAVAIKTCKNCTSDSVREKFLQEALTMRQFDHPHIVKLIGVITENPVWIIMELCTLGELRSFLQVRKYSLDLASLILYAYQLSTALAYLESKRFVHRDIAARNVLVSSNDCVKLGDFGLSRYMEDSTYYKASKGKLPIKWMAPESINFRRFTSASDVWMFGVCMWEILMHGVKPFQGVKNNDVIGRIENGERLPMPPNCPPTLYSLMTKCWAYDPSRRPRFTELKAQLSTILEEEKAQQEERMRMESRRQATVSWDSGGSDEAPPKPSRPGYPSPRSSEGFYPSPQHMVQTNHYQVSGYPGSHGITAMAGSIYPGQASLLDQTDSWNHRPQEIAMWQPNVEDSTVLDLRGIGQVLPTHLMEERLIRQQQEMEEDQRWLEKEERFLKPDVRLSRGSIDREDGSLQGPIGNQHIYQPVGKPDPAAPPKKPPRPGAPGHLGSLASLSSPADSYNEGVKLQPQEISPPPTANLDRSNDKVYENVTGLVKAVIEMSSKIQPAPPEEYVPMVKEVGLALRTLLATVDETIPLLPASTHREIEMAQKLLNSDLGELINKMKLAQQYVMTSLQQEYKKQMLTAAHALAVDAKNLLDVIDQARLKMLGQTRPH
Follistatin (Homo sapiens), sequence (P19883 whole entry, looked up): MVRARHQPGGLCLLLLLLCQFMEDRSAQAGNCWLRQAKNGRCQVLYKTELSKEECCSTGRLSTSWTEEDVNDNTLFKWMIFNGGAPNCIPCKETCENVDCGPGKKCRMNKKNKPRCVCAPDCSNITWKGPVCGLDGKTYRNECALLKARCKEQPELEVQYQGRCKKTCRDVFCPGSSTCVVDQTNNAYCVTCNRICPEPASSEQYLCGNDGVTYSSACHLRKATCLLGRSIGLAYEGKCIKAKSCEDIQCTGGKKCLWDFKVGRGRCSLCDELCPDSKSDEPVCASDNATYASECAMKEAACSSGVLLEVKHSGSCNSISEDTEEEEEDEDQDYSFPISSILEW
Albumin (Bos taurus), sequence (P02769 whole entry, looked up): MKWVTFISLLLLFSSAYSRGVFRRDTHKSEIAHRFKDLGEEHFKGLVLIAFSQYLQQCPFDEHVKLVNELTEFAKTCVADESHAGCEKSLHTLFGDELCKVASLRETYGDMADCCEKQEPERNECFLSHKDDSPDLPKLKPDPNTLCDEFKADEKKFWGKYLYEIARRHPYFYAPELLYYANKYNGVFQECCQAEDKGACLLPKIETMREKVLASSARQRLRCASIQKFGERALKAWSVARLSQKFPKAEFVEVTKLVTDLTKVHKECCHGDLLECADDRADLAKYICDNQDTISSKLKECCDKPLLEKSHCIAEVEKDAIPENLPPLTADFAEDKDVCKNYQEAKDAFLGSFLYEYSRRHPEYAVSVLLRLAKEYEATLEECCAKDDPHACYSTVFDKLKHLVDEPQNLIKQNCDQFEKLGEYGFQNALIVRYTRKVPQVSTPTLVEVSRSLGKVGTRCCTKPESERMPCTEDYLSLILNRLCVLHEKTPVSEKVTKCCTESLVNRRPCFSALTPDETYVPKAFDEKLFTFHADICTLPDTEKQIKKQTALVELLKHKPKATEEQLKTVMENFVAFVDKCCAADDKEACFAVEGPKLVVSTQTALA
Fibroblast growth factor 2 (Homo sapiens), sequence (P09038 whole entry, looked up): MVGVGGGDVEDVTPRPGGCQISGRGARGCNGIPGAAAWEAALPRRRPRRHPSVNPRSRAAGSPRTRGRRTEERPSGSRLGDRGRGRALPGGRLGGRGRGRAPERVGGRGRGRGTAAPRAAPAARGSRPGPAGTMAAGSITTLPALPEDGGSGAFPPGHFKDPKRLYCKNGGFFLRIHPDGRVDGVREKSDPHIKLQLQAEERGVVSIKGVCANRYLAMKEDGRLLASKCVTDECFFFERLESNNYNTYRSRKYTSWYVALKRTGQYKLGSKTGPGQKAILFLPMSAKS
Concanavalin-A (Canavalia ensiformis), sequence (P02866 whole entry, looked up): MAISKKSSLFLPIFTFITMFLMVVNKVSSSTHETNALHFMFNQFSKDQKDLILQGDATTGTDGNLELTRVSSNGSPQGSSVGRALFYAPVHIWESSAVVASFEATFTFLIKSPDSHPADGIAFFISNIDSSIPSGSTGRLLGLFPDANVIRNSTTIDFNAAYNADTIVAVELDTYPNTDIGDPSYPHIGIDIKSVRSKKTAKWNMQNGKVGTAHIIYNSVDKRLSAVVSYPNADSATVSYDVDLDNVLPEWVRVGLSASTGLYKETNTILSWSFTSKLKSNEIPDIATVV

Row | SMILES | composite z-score (Albumin (Bos taurus)) | composite Z-score [1] | composite z-score [2] | composite z-score [3] | composite z-score [4] | composite z-score [5] | composite z-score [6] | composite z-score (Sam68 (KHDRBS1)) | composite z-score [7] | composite z-score [8] | composite z-score [9] | composite z-score [10] | composite z-score [11] | composite z-score [12] | composite z-score [13] | composite z-score [14] | z-score [15] | composite z-score (Lefty1) | composite z-score [16] | z-score [17]
1 | CC(CCC(=O)OC[C@H]1O[C@H](C#Cc2ccccc2)C=C[C@@H]1Oc1ccc(C)cc1)=NO[C@@H](C)c1cc(-c2c(C)cc(C)cc2C)no1 | 0.363 | -0.61 (inactive) | -0.272 | -0.14 | -0.0955 | 0.0007 | 0.173 | -0.42 | -0.872 | -0.214 | 0.888 | -1.49 | -0.0556 | 0.709 | -0.921 | -0.977 | -0.00541 | -0.589 | 0.848 | 0.0957 (inactive)
2 | CC(C)C(=O)N[C@H]1CCCN1C(=O)C=Cc1ccccc1 | 0.564 | -0.087 (inactive) | 0.276 | 0.0062 | 0.267 | 0.253 | 0.0905 | 0.752 | 0.242 | 0.163 | 0.508 | 0.899 | 0.225 | -0.198 | 0.438 | 0.54 | -0.509 | 1.13 | -0.441 | -0.0726 (inactive)
3 | CC(C)=NOC(C)CN1CCCCc2nc(C)c(C)cc21 (stereo not given) | 0.673 | 0.761 (inactive) | 0.169 | -0.0859 | 0.418 | 0.951 | 0.045 | 0.313 | 0.732 | 0.109 | 0.734 | -0.368 | -0.368 | 0.755 | 0.886 | 0.234 | 0.23 | 0.603 | -0.0583 | -0.327 (inactive)
4 | C[C@H]1C=CCC(=O)OC[C@H](C)C(=O)N2CCC[C@H]2C(=O)OC1 | -0.68 | 0.472 (inactive) | -0.161 | -0.115 | -0.656 | -0.802 | 0.374 | -0.374 | 1.62 | -0.35 | -0.637 | -1.44 | -0.943 | -1.09 | 1.43 | 2.01 | -0.823 | 1.61 | -1.18 | 1.32 (inactive)
5 | CCOC(=O)CCN1C(=O)[C@H]2[C@H]3[C@H](O)[C@H](O)CC(=NOCC=C(C)CCC=C(C)C)[C@@H]3CC[C@H]2C1=O | 0.275 | -0.754 (inactive) | -0.0043 | -0.154 | 0.003 | 0.0888 | 0.0278 | 0.449 | 0.434 | 1.01 | -0.34 | 0.741 | -0.115 | 0.7 | 0.696 | 0.884 | 0.0237 | 0.537 | 0.132 | 0.597 (inactive)
6 | COc1ccc(COC(=O)NN=C2C[C@@H](O)[C@@H](O)[C@@H]3[C@@H]4C(=O)N(Cc5ccccc5)C(=O)[C@@H]4CC[C@@H]23)cc1 | -0.0233 | -0.185 (inactive) | -0.0362 | -0.182 | -0.359 | 0.275 | -0.23 | 0.389 | 0.172 | 0.0738 | 0.57 | 0.343 | 0.0398 | -0.113 | 0.364 | 0.164 | 0.485 | 0.292 | -0.0049 | 0.778 (inactive)
7 | Cc1ccc(C(C)C)n1C(=O)OC(C)(C)C | -0.0834 | 1.17 (inactive) | -0.118 | -0.153 | -0.0359 | 0.0884 | 0.322 | 0.456 | 0.501 | 0.173 | -0.165 | 0.474 | 0.691 | -0.115 | 0.54 | 0.29 | 1.99 | 0.494 | 0.188 | -1.7 (inactive)
8 | CCN1C(=O)[C@H]2[C@H]3[C@H](O)[C@H](O)CC(=NOC[C@@H](O)[C@H]4O[C@@H]5OC(C)(C)O[C@@H]5[C@H]4O)[C@@H]3CC[C@H]2C1=O | 0.0226 | -0.485 (inactive) | -0.299 | -0.0662 | 0.343 | 0.324 | -0.203 | -0.0334 | -0.736 | -0.406 | -0.072 | -0.144 | -0.212 | -0.0432 | 0.387 | 0.383 | -0.548 | 0.0533 | -0.0038 | -0.819 (inactive)
9 | O=C1[C@H]2[C@H]3[C@H](O)[C@H](O)CC(=NO[C@@H]4O[C@H](CO)[C@@H](O)[C@H](O)[C@H]4O)[C@@H]3CC[C@H]2C(=O)N1C[C@@H]1CCCO1 | 0.587 | -0.258 (inactive) | -0.243 | -0.131 | 0.212 | 0.146 | -0.136 | 1.1 | 0.183 | 0.51 | 0.142 | 1.15 | 0.142 | 0.907 | 0.396 | 0.4 | -1.08 | 0.649 | 0.326 | 0.954 (inactive)
10 | C[C@@H]1C=CCC(=O)OC[C@H](C)C(=O)N[C@@H](Cc2ccccc2)C(=O)OC1 | -0.568 | 0.398 (inactive) | -0.133 | -0.0995 | -0.187 | -0.355 | 0.552 | -0.124 | 0.981 | 0.12 | -0.044 | -0.203 | -0.0171 | 0.0608 | 0.927 | 0.589 | -0.00638 | 0.432 | 0.0031 | -0.0028 (inactive)
11 | CC(=O)OC[C@H]1O[C@H](CC=NOC(C)CN2CCCCc3nc(C)c(C)cc32)C=C[C@@H]1OC(C)=O (stereo not given in full) | 0.486 | -1.11 (inactive) | 0.678 | 0.0312 | 0.0236 | 0.511 | 0.333 | 1.31 | 1.33 | 0.902 | 0.544 | 0.819 | 0.0336 | 0.495 | 1.23 | 0.773 | -0.683 | 1.55 | 0.73 | 1.46 (inactive)
